# Shown are actives, neighbours in structure and some others; about 12% of the full set was active somewhere.
# HP1b chromo inh: blocks HP1-beta chromodomain binding to methylated histone tails | P83916 | Potency, µM (doses to about 114 µM), without a hit: at the highest dose activity change, negative = inhibition, hits mostly inhibitors | hit rate 0.56% among 390,000 | AlphaScreen HP1-beta / biotin-H3K9me3 peptide binding; note: nearly all actives have a fitted effect of over 70% in size
# Target sequence (P83916 whole entry, looked up): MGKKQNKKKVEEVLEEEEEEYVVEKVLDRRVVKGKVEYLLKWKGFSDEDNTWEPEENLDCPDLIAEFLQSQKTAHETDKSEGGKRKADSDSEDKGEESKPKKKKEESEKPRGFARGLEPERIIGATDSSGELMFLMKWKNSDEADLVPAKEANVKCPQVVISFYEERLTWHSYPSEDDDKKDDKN
#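 HP1-beta protein (50 nM final) preincubated 30 min at room temperature with biotinylated H3(1-18)K9me3 peptide (50 nM) in PBS pH 7.4, 0.01% Tween-20, then compound added for 30 min. AlphaScreen streptavidin donor/nickel chelate acceptor beads (10 ug/mL final), 30 min dark, luminescence read.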
# Sfp inh: inhibitors of Bacillus subtilis Sfp phosphopantetheinyl transferase | Q9F4F7 | Biochemical Sfp PPTase activity, qHTS | Potency, µM, for inactives: largest response in the series, negative = inhibition, most hits filed as inhibitors | hit rate 3.5% among 310,000;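 note: the enzyme is Sfp with the accession as filed and its product quenches rhodamine fluorescence; 0% = enzyme reaction without inhibitor and -100% = no enzyme wells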
#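 Compounds were incubated with enzyme (final 15 nM) for 15 min at room temperature before substrate addition started the reaction. Fluorescence at 525 nm excitation, 598 nm emission was recorded immediately and after 30 minutes.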
# BAZ2B inh: blocks human BAZ2B | Q9UIF8 | AlphaScreen BAZ2B-H3K14Ac peptide displacement | Potency, µM (series often up to 114 µM), without a hit: at the top dose activity change, negative = inhibition, actives largely listed as inhibitors | hit rate 4.4% among 360,000 | AID 504333; note: % is set by controls: 0 for no effect and ±100 for the full control effect; nearly all actives have a fitted effect of over 60% in size
#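 Complex of BAZ2B and biotin-H3K14Ac (50 nM apiece) forms over 30 min at RT, then faces library compounds up to 110 uM for another 30 min; AlphaScreen beads added, 20 min dark incubation, luminescence read.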
# JMJD2A Tudor: blocks the human JMJD2A Tudor domain. hit rate 4.4% among 390,000. Potency, µM (series often up to 114 µM), without a hit: at the top dose activity change, negative = inhibition, hits mostly inhibitors. AlphaScreen JMJD2A-Tudor / H3K4me3 peptide binding. O75164; note: % is set by controls: 0 for no effect and ±100 for the full control effect; nearly all actives have a fitted effect of over 50% in size
# PLK1 PBD block: inhibitors of human PLK1 polo-box domain binding; Potency, µM, inactives show max response, negative = inhibition, actives largely listed as inhibitors; Plk1 PBD binding of FITC phosphopeptide, fluorescence polarization; AID 720504; hit rate 2.8% among 360,000; note: series mostly up to about 57 µM; % is set by controls: 0 for no effect and ±100 for the full control effect; nearly all actives have a fitted effect of over 65% in size
# G9a inh: inhibitors of human histone lysine methyltransferase G9a. Q96KQ7. G9a H3K9 monomethylation, AlphaScreen, 2 h. Potency, µM (titrated, usually from 102 µM), for the others: at the highest dose activity, negative = inhibition, actives largely listed as inhibitors. hit rate 8.8% among 350,000. AID 504332; note: % is set by controls: 0 for no effect and ±100 for the full control effect; nearly all actives have a fitted effect of over 75% in size
# Target sequence (Q96KQ7 913-1193 limits assumed): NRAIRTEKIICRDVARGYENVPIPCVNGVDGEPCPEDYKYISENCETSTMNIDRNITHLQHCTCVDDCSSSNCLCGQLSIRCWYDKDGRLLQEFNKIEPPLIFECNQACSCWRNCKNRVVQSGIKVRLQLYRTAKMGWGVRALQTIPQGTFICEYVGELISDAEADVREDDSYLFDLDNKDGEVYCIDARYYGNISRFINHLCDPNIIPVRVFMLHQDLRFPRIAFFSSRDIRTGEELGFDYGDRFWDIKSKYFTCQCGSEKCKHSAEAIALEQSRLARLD
#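 Methyltransferase reactions run at room temperature for 2 h (20 nM enzyme, 500 nM biotin-H3K9 peptide, 20 uM SAM) after a 15 min compound preincubation; product detected by AlphaScreen beads and anti-H3K9me1 antibody.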
# An asterisk follows results filed as active; ? = inconclusive; / = no result given; [ ] = dose if it differs, or a comment. Calls come from the whole dose curve; as a rule, active = well fitted curve in the direction sought with a large enough effect; inconclusive = small, poorly fitted or top-dose-only effect, or another doubt; inactive = no such curve, though single readings can be large; an effect the other way counts as inactive or inconclusive. Potency is the fitted concentration of half-maximal effect.
SMILES,HP1b chromo inh,Sfp inh,BAZ2B inh,JMJD2A Tudor,PLK1 PBD block,G9a inh
ON(CCc1ccccn1)Cc1ccccc1,44.2%,/,/,-7.6%,1.9%,/
CCC1Oc2ccc(C)cc2N(CC(=O)NCCN2CCOCC2)C1=O (stereo not given),-4.3%,20.2%,10.0%,-17.1%,-10.0%,9.4%
COc1ccccc1NC(=O)C1=C(C)Nc2nc(SCc3cccc(F)c3)nn2C1c1ccc(C(=O)O)cc1 (stereo not given),29.9%,/,50.1µM*,-17.4%,/,8.0%[12.7 µM]
COc1cccc(C(c2nnnn2CCc2ccccc2)N2CCN(c3ccccc3)CC2)c1OC (stereo not given),-24.5%,24.1%,-32.5%,-19.1%[11.4 µM],29.9µM*,?
O=C(/C(=C/c1ccncc1)n1ccnc1)c1ccc(Cl)cc1Cl,18.1%,1.4%,-24.8%,?,26.7µM*,?
Cc1ccc(-n2nc(CO)c(C(=O)NCc3cccs3)n2)cc1,-2.3%,/,-1.1%,-26.1%,/,3.9%[59 µM]
Cc1cc(C)c2c(=O)n(CC(=O)Nc3cccc(F)c3)sc2n1,?,3.16µM*,50.1µM*,1.12µM*,1.89µM*,0.316µM*
Cc1ccccc1N1CCN(Cc2ccc(Br)o2)CC1,?,-20.7%,56.2µM*,1µM*,?,10µM*
CC(C)(CO)[C@H](O)C(=O)NCCC(=O)O,/,10.0%,/,/,/,20.1%[21.5 µM]
N#C/C(=N\Nc1cccc([N+](=O)[O-])c1)C(=O)c1ccc(Br)cc1,?,-6.1%,39.8µM*,39.8µM*,29.9µM*,44.7µM*
O=C(CN1C(=O)NC2(CCCC2)C1=O)OCCOc1ccc(Cl)cc1,34.5%,/,1.5%,-0.7%,-1.4%,12.6%[0.501 µM]
CC(C)(C)c1ccc(OCCCC(=O)Nc2cccc(S(=O)(=O)N3CCOCC3)c2)cc1,18.6%,/,7.9%,-23.4%,3.0%,1.5%
Cc1oc(-c2ccccc2F)nc1CSCC(=O)NC1CC1,3.3%,22.6%,-0.5%,?,26.7µM*,17.7%
O=c1cc(CO)oc(C(Nc2ccccn2)c2ccccc2Cl)c1O (stereo not given),?,50.1µM*,?,28.2µM*,?,1.12µM*
O=S(=O)(NCc1ccccn1)c1cc(Cl)ccc1Cl,22.2%,-10.6%,-7.3%,-6.9%,0.5%,79.4µM*
O=C(/C=C/c1ccco1)Nc1ccc2nn(-c3ccccc3)nc2c1,9.0%,?,-34.6%,-19.2%,-3.5%,?
O=C(CCSc1nnc(-c2ccncc2)o1)Nc1cccc2ccccc12,45.9%,6.1%,5.7%,-21.1%,-10.2%,10.0%[59 µM]
COc1ccccc1-c1nnc(NC(=O)CCS(=O)(=O)c2ccc(F)cc2)o1,/,/,/,/,-6.9%,/
Cc1ccc(C(=O)NCC(=O)OC(C(=O)Nc2cc(C(F)(F)F)ccc2Cl)c2ccccc2)cc1 (stereo not given),/,/,/,-19.9%,/,/
COc1ccccc1CNC(=O)c1ccc2c(c1)N(Cc1ccc(C)cc1)CCS2,38.8%,/,-20.6%,-22.5%,/,-18.9%[59 µM]
